According to PubChem BioAssay (NCATS):
Several values for one entry are separate records, joined by “and”; a condition that tells them apart may be missing. Equal entries are not always repeated. Results filed as inconclusive are left out. The source holds several records for some structures; these can differ, active in one and inactive in another. Activity calls are given as the source filed them. The call rests on the fitted dose curve.

experiment: Confirmatory qHTS to identify inhibitors of SARS-CoV-2 cell entry (AID 1645844); details: SARS-CoV-2 pseudotyped particle cell entry, luciferase; series mostly up to 57.2 µM; further: nearly all actives have a fitted effect of over 45% in size
Procedure, shortened: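 HEK293-ACE2 cells (Expi293F stably expressing human ACE2) were pretreated with compounds for 1 hr at 37C, then infected with MLV-based particles carrying Wuhan-Hu-1 spike (C-terminal 19-aa truncation). Luciferase luminescence read after 48 hr; normalized to spike PP (100%) and bald PP (0%).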
Potency means the concentration at half of the fitted maximal effect.

Structure (SMILES) | Potency
CC[C@H](NC(=O)[C@H](CS(=O)(=O)CC1CC1)N[C@@H](c1ccc(F)cc1)C(F)(F)F)C(=O)C(=O)NC1CC1 | 1.08 µM (active)
CCCC[C@@H](C=O)NC(=O)[C@H](CC(C)C)NC(=O)OCc1ccccc1 | 1.08 µM (active)
Cc1cccc(/C=N/Nc2cc(N3CCOCC3)nc(OCCc3ccccn3)n2)c1 | 0.0764 µM (active)
Cc1cc(C)c(CNC(=O)c2cc(-c3ccc(N4CCN(C)CC4)nc3)cc3c2c(C)cn3C(C)C)c(=O)[nH]1 | 27.1 µM (active)

experiment: Cytotoxicity counterscreen for inhibitors of SARS-CoV-2 cell entry (AID 1645845); details: cell viability (SARS-CoV-2 entry assay cells); series mostly up to 57.1 µM; further: nearly all actives have a fitted effect of over 50% in size
Procedure, shortened: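 Expi293F/hACE2 cells seeded overnight; cpd pin-transferred in DMSO, 1 h preincubation, + media, 48 h 37 C 5% CO2; ATPLite 1step luminescence; normalized to cells and no cells.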

Structure (SMILES) | Potency
CCCN1CCN(c2ccc(C(=O)NC3(C(=O)NCC#N)CCCCC3)cc2)CC1 | inactive
CN1CCN(c2ccc(C(=O)Nc3n[nH]c4ccc(Cc5cc(F)cc(F)c5)cc34)c(NC3CCOCC3)c2)CC1 | 31.6 µM (active)
Cn1cc(-c2ccc(-c3cncc(Cl)c3N3CCC4(CCNC4=O)CC3)cc2)cn1 | inactive
CC[C@H](NC(=O)[C@H](CS(=O)(=O)CC1CC1)N[C@@H](c1ccc(F)cc1)C(F)(F)F)C(=O)C(=O)NC1CC1 | inactive
Cc1ncc(NC(=O)c2ccc(CN3CCN(C)CC3)c(C(F)(F)F)c2)cc1Nc1nccc(-c2cccnc2)n1 | inactive
C/C(=N\NC(=O)c1cccc(S(=O)(=O)N2CCOCC2)c1)c1cc(Cl)ccc1O | inactive
CCCC[C@@H](C=O)NC(=O)[C@H](CC(C)C)NC(=O)OCc1ccccc1 | inactive
CCCCNc1ncc2c(-c3ccc(CN4CCN(C)CC4)cc3)cn(C3CCC(O)CC3)c2n1 (stereo not given) | inactive and 25.1 µM (active)
Cc1cc(C)c(CNC(=O)c2cc(-c3ccc(N4CCN(C)CC4)nc3)cc3c2c(C)cn3C(C)C)c(=O)[nH]1 | inactive
CONC(=O)Nc1ccc(-c2sc3c(c2CN(C)Cc2ccccc2)c(=O)n(-c2ccccc2)c(=O)n3Cc2c(F)cccc2F)cc1 | inactive
CC#C[C@@H](CC(=O)O)c1ccc(OCc2cccc(-c3ccc(C(F)(F)F)cc3)c2)cc1 | inactive
CNC(=O)c1ccc2c(C(=Nc3cccc(CN(C)C)c3)c3ccccc3)c(O)[nH]c2c1 | inactive
C=CC(=O)N[C@H]1CCOC[C@H]1Nc1ncc2cc(-c3c(Cl)c(OC)cc(OC)c3Cl)ccc2n1 | inactive

experiment: Primary qHTS to identify inhibitors of SARS-CoV-2 cell entry (AID 1645846); details: SARS-CoV-2 pseudovirus cell entry assay, luminescence; activity change, negative = inhibition: at 57.1 µM (top of the series) unless noted; further: nearly all actives have a fitted effect of over 45% in size
Procedure, shortened: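 Using luciferase-reporting pseudoviruses carrying Wuhan-Hu-1 spike, the screen tracks entry into stably ACE2-expressing cells over 48 hr. Activity is expressed relative to spike particles versus particles lacking any fusion protein.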

Structure (SMILES) | Potency | activity change, negative = inhibition [%]
CN1CCN(c2ccc(C(=O)Nc3n[nH]c4ccc(Cc5cc(F)cc(F)c5)cc34)c(NC3CCOCC3)c2)CC1 | 28.2 µM (active) | –
CNCc1ccc(-c2cc(-c3nc(-c4ccc(S(=O)(=O)C(C)C)cc4)cnc3N)on2)cc1 | – | -25.7
CCCC[C@@H](C=O)NC(=O)[C@H](CC(C)C)NC(=O)OCc1ccccc1 | – | -89.9
Cc1cccc(/C=N/Nc2cc(N3CCOCC3)nc(OCCc3ccccn3)n2)c1 | – | -96.7
CCCCNc1ncc2c(-c3ccc(CN4CCN(C)CC4)cc3)cn(C3CCC(O)CC3)c2n1 (stereo not given) | 14.1 µM (active) | –
Cc1cc(C)c(CNC(=O)c2cc(-c3ccc(N4CCN(C)CC4)nc3)cc3c2c(C)cn3C(C)C)c(=O)[nH]1 | – | -89.9
O=C1Nc2nc(-c3c(O)cccc3OCC3CC3)cc([C@@H]3CCCNC3)c2CO1 | – | -96.7
Cc1cc2cc(Oc3ccnc(Nc4cccc(CS(=O)(=O)NCCN(C)C)c4)n3)ccc2[nH]1 | 35.5 µM (active) | –
